Measured values as given in PubChem BioAssay AID1159580 (chemical genetic matrix, 2015).
“And” between values parts separate entries of the source, which are not always exact repeats. Equal values may be shown once. Screen size: about 5,500 compounds; about 2,000 (36%) were called active. Inconclusive results (about 18%) are left out. Rule as the data show it: active = normalized growth mostly below about 0.91 (no sharp cut-off); inconclusive = no clear call, values can overlap the other calls; inactive = mostly above about 0.92. Some of the results follow.

Assay: chemical genetic growth profiling, strain panel (AID 1159580);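 also: tested at 20 µM; growth read once vehicle control cultures reached saturation at 30 °C; 1 = growth at the plate median or of vehicle wells; lower values mean less growth of the strain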
Conditions: S. cerevisiae deletion strains, growth OD

Measured: normalized growth

COc1ccc2c(c1)c(CC(=O)OCC(=O)O)c(C)n2C(=O)c1ccc(Cl)cc1
inactive: locus YAL013W, strain DEP1, stronger effect = lower value 1.01 | locus YAL021C, strain ccr4, stronger effect = lower value 0.982 | locus YAL026C, strain drs2, stronger effect = lower value 1.01 | locus YAL030W, strain snc1, stronger effect = lower value 0.99 | locus YBL061C, strain skt5, stronger effect = lower value 1 | locus YBR009C, strain hhf1, stronger effect = lower value 0.991 | locus YBR021W, strain FUR4, stronger effect = lower value 1.01 | locus YBR023C, strain chs3, stronger effect = lower value 1.01 | locus YBR171W, strain sec66, stronger effect = lower value 0.978 | locus YBR229C, strain ROT2, stronger effect = lower value 1.02 | locus YBR231C, strain swc5, stronger effect = lower value 0.973 | locus YBR279W, strain paf1, stronger effect = lower value 1.01 | locus YCL011C, strain gbp2, stronger effect = lower value 1.02 | locus YCL016C, strain dcc1, stronger effect = lower value 1.01 | locus YCL029C, strain bik1, stronger effect = lower value 1.04 | locus YCL069W, strain vba3, stronger effect = lower value 1 | locus YCR088W, strain abp1, stronger effect = lower value 1.01 | locus YDL005C, strain med2, stronger effect = lower value 0.979 | locus YDL035C, strain GPR1, stronger effect = lower value 1.02 | locus YDL040C, strain nat1, stronger effect = lower value 0.995 | locus YDL074C, strain BRE1, stronger effect = lower value 1.01 | locus YDL101C, strain DUN1, stronger effect = lower value 1.02 | locus YDL134C, strain PPH21, stronger effect = lower value 1.02 | locus YDL185W, strain tfp1, stronger effect = lower value 1.02 | locus YDL192W, strain arf1, stronger effect = lower value 1.02 | locus YDR001C, strain nth1, stronger effect = lower value 1.01 | locus YDR069C, strain doa4, stronger effect = lower value 0.996 | locus YDR101C, strain arx1, stronger effect = lower value 1.02 | locus YDR137W, strain rgp1, stronger effect = lower value 1.02 | locus YDR150W, strain NUM1, stronger effect = lower value 1.02 | locus YDR159W, strain sac3, stronger effect = lower value 0.964 | locus YDR162C, strain NBP2, stronger effect = lower value 1.01 | locus YDR195W, strain ref2 0.939 | locus YDR297W, strain sur2, stronger effect = lower value 1 | locus YDR318W, strain mcm21, stronger effect = lower value 1.02 | locus YDR334W, strain swr1, stronger effect = lower value 1 | locus YDR335W, strain msn5, stronger effect = lower value 0.989 | locus YDR388W, stronger effect = lower value 1.01 | locus YDR392W, strain spt3, stronger effect = lower value 1.03 | locus YDR502C, strain sam2, stronger effect = lower value 1.03 | locus YEL003W, strain gim4, stronger effect = lower value 0.988 | locus YEL037C, strain rad23, stronger effect = lower value 1 | locus YEL061C, strain CIN8 (second series), stronger effect = lower value 0.995 | locus YEL061C, strain CIN8, stronger effect = lower value 1.01 | locus YER015W, strain faa2, stronger effect = lower value 1 | locus YER016W, strain bim1, stronger effect = lower value 1.01 | locus YER110C, stronger effect = lower value 1.02 | locus YER111C, strain swi4, stronger effect = lower value 0.991 | locus YER155C, strain BEM2 (second series), stronger effect = lower value 0.989 | locus YER155C, strain BEM2, stronger effect = lower value 1.01 | locus YER167W, strain BCK2, stronger effect = lower value 1.01 | locus YFR010W, strain ubp6, stronger effect = lower value 0.994 | locus YGL078C, strain dbp3, stronger effect = lower value 1.01 | locus YGL086W, strain mad1, stronger effect = lower value 1.01 | locus YGL167C, strain pmr1, stronger effect = lower value 0.987 | locus YGL173C, strain kem1, stronger effect = lower value 0.976 | locus YGL227W, strain vid30, stronger effect = lower value 0.999 | locus YGL240W, strain doc1, stronger effect = lower value 0.982 | locus YGL248W, strain PDE1, stronger effect = lower value 1.01 | locus YGL253W, strain hxk2, stronger effect = lower value 1.01 | locus YGR078C, strain PAC10, stronger effect = lower value 1.02 | locus YGR135W, strain pre9, stronger effect = lower value 1.02 | locus YGR229C, strain SMI1, stronger effect = lower value 1.02 | locus YGR252W, strain gcn5, stronger effect = lower value 0.987 | locus YHR013C, strain ard1, stronger effect = lower value 1.09 | locus YHR027C, strain rpn1, stronger effect = lower value 0.999 | locus YHR030C, strain SLT2, stronger effect = lower value 1.02 and 0.958 | locus YHR079C, strain IRE1 (second series), stronger effect = lower value 1.01 | locus YHR079C, strain IRE1, stronger effect = lower value 0.941 | locus YHR094C, strain hxt1, stronger effect = lower value 1.01 | locus YHR129C, strain ARP1, stronger effect = lower value 1 | locus YHR142W, strain chs7, stronger effect = lower value 1.01 | locus YHR200W, strain rpn10, stronger effect = lower value 1.01 | locus YIL066C, strain RNR3, stronger effect = lower value 1.02 | locus YIL073C, strain SPO22, stronger effect = lower value 1.06 | locus YIL125W, strain kgd1, stronger effect = lower value 1.01 | locus YIR030C, strain dcg1, stronger effect = lower value 1.02 | locus YJL092W, strain hpr5, stronger effect = lower value 0.981 | locus YJL095W, strain BCK1 (second series), stronger effect = lower value 1.01 | locus YJL095W, strain BCK1, stronger effect = lower value 1.05 and 0.968 | locus YJL115W, strain asf1, stronger effect = lower value 0.992 | locus YJL129C, strain trk1, stronger effect = lower value 0.979 | locus YJL134W, strain LCB3, stronger effect = lower value 1.01 | locus YJL154C, strain vps35, stronger effect = lower value 0.992 | locus YJL164C, strain tpk1, stronger effect = lower value 1.03 | locus YJL166W, strain qcr8, stronger effect = lower value 0.974 | locus YJL168C, strain set2, stronger effect = lower value 1.01 | locus YJL187C, strain SWE1 (second series), stronger effect = lower value 1.03 | locus YJL187C, strain SWE1, stronger effect = lower value 1.01 | locus YJR043C, strain POL32, stronger effect = lower value 1.03 | locus YJR066W, strain TOR1, stronger effect = lower value 0.89
